Screens deposited in PubChem BioAssay by several laboratories.
Sampled rows, rich in hits. Any-hit rate of the full collection: about 1.3%.
RAD54 branch – inhibitors of human RAD54 branch migration, primary screen, biochemical, fluorescence, single point; DNA repair and recombination protein RAD54-like (Homo sapiens), Q92698; RAD54 Holliday junction branch migration, FAM/BHQ fluorescence; inhibition, % at 10.4 µM; 360,000 compounds, 0.14% hits;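 active means mean normalized replicate activity at least 40 and at least half of replicates scoring 40 or more; inconclusive means only one of the two criteria met; inactive means mean below 40 and under half of replicates reaching 40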;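 further: 0% = median of neutral control wells and 100% = median of positive control wells; inhibitors cause a drop in the FAM fluorescence signal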
RAD52 inh – RAD52 DNA annealing inhibitors, primary screen, biochemical, FRET, single point, set 2; inhibition, % at 18.7 µM; recombinant RAD52 DNA annealing, FRET fluorescence; 360,000 compounds, 0.46% hits; DNA repair protein RAD52 homolog (Homo sapiens), P43351;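 active means every replicate showing at least 50% inhibition; inconclusive means mean inhibition at least 50% but not in every replicate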
Target sequence (P43351 whole entry, looked up): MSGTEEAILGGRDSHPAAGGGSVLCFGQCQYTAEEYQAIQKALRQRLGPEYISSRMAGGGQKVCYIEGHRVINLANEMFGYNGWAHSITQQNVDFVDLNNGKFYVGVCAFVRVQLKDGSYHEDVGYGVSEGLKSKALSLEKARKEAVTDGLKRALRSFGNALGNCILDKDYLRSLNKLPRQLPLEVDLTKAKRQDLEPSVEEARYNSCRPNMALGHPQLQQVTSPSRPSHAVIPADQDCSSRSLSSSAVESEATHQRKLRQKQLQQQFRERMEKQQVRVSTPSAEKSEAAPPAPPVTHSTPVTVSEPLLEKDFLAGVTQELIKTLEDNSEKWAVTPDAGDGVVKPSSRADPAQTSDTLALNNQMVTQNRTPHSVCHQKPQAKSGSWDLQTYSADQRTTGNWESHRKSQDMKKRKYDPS
FID counter – compounds displacing fluorescent DNA intercalator, primary screen, artefact control for HCV NS3 helicase inhibitor project, biochemical, FID fluorescence; inhibition, % at 7.9 µM; DNA fluorescent intercalator displacement; 290,000 compounds, 0.17% hits; in the data active means inhibition above about 37%;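 further: 0% = vehicle and 100% = reference compound; higher means more ethidium bromide displaced from hairpin DNA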
beta cell repl – inducers of MIN6 beta-cell proliferation, primary screen, ATP luminescence, uHTS | AID 2380, 2010 | MIN6 cells proliferation, ATPlite luminescence, 48 h; cells starved in 0.2% serum; 100% = growth in 10% serum | 330,000 compounds, 0.29% hits | proliferation, % at 10 µM;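 active means compounds whose signal lies at least 3.5 SD above the mean of all wells on their plate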;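 further: 0% = DMSO-treated cells in low-serum medium and 100% = 10% serum control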
UBC13 polyUb – UBC13 polyubiquitin chain formation inhibitors, primary screen, biochemical, TR-FRET, uHTS. inhibition, % at 20 µM. 330,000 compounds, 0.47% hits. Ubiquitin-conjugating enzyme E2 N (Homo sapiens), P61088. AID 485273, 2010; in the data active means inhibition above about 45%, passing the limit was not always enough; inconclusive means no clear call, values can overlap the other calls
Target sequence (P61088 whole entry, looked up): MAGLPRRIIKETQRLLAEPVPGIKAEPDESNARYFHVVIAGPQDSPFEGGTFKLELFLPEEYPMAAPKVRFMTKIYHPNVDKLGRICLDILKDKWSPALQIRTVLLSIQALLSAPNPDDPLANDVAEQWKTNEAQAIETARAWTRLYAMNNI
PREPL inh – PREPL enzyme inhibitors, primary screen, biochemical, fluorescence polarization; AID 2751, 2010; inhibition, % at 5.96 µM; recombinant PREPL, fluorescence polarization activity-based probe; 320,000 compounds, 0.68% hits; in the data active means inhibition above about 43%;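 further: 0% = enzyme with DMSO and 100% = wells lacking enzyme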
DNA binding – DNA binding of candidate compounds, dose response, artefact control for RAD54 inhibitor project, biochemical, fluorescence polarization, cherry-pick; AC50, µM (top dose mostly 35 µM), without a hit: at the top dose activity change, negative = DNA binding; Acridine orange-DNA displacement, 20 min; 460 compounds, 8% hits; shares compounds with RAD54 branch; AID 651673, 2012;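 active means signal drop giving an AC50 within twice the top valid tested concentration of each sample, actives reach about 35 µM in these data; inactive means activity opposite to expected, plus the rest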;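 further: polarization loss reports compound binding to salmon sperm DNA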
RAD52 DNA ctr – DNA-binding compounds via dye displacement, dose response, artefact control for RAD52 inhibitor project, biochemical, fluorescence polarization, cherry-pick; AID 652128, 2013; Salmon sperm DNA/acridine orange FP displacement; 1,000 compounds, 8% hits; shares compounds with RAD52 inh; AC50, µM;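 active means fitted half-maximal concentration for signal loss at or below twice the highest dose tested, in every separate run, actives reach about 64 µM in these data; inconclusive means runs disagree, or flat partial signal loss, or poor fit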
Starred values were filed as active, the others as inactive; i = inactive; u = inconclusive; x = no result given.

SMILES	RAD54 branch	RAD52 inh	FID counter	beta cell repl	UBC13 polyUb	PREPL inh	DNA binding	RAD52 DNA ctr
CN(C)CCN(C(=O)c1ccco1)c1nc2cc3c(cc2s1)OCCO3	64.1*	44.2	8.6	-3.4	2.1	-5.9	2.1%	x
O=C(C[n+]1ccc2ccccc2c1)c1ccccc1	2.7	-2.4	-0.1	-4.7	0.1	28.3	x	x
O=C(C[C@@H]1CC[C@H](NC(=O)c2cnccn2)[C@@H](CO)O1)NCc1ccccc1F	-3.3	-8.9	x	x	x	x	x	x
CCCCCCOc1ccc(C(=O)O)cc1	-0.2	-6.8	-7.9	2.6	-3.6	2.3	x	x
CCN1CCN(CCCNC(=O)c2cc3cc4ccc(OC)cc4nc3o2)CC1	56.2*	x	32.6	0.1	2.9	-21.2	-22.3%	x
CCC(C)Sc1ccc([C@H]2N[C@@](Cc3ccccc3)(C(=O)OC)[C@H]3C(=O)N(C)C(=O)[C@@H]23)cc1 (stereo not given in full)	-11.9	97.8*	x	-6.3	12.4	12.6	x	i
COc1ccc(NC(=O)Nc2ccc3c(c2)C(=O)N([C@H](C)CO)C[C@H](C)[C@H](CN(C)C(=O)Nc2c(C)noc2C)O3)cc1	9.6	1.9	x	x	x	x	x	x
O=C(Nc1ccc2c(c1)OCO2)c1cc(-c2ccncc2)nc2ccccc12	u	12.4	-16.0	-1.6	-1.3	22.2	2.8%	x
O=C(c1ccc(Cn2c(=S)[nH]c3ccc(N4CCOCC4)cc3c2=O)cc1)N1CCC(N2CCCCC2)CC1	x	87.2*	6.5	-2.4	19.8	24.6	x	i
CC(=O)NC(C)c1cc(Cl)c2cccnc2c1O (stereo not given)	-8.0	-15.3	x	-7.3	0.5	-2.4	x	x
C=CCN1CCc2nc(N)sc2CC1	11.8	66.3*	3.3	x	x	x	x	i
C[C@H]1CN([C@@H](C)CO)C(=O)c2cccc(NS(=O)(=O)c3ccc(F)cc3)c2O[C@H]1CN(C)Cc1ccc(C(=O)O)cc1	7.4	6.0	x	x	x	x	x	x
Cc1ccc2ncnc(NCCCN3CCOCC3)c2c1	9.6	x	12.5	-1.1	-7.0	-4.1	x	x
O=C(CN1CCOCC1)NCC[C@@H]1CC[C@@H](NC(=O)c2ccccc2F)[C@@H](CO)O1	-5.8	-16.1	x	x	x	x	x	x
N#Cc1cc2cc3c(cc2nc1NCCNC(=S)NCCCN1CCOCC1)OCO3	x	72.3*	12.2	6.2	2.4	29.6	x	i
CN1CCN(CC(=O)Nc2nc(-c3c[nH]c4ccccc34)cs2)CC1	92.9*	95.5*	18.1	-3.8	26.5	17.6	-8.4%	i
Cc1ccc(N(CC(=O)NCc2ccccn2)S(=O)(=O)c2ccccc2)cc1Cl	1.5	0.9	-44.8	-2.9	-8.6	x	x	x
CCCNC(=O)C[C@@H]1CC[C@H]2[C@@H](COc3ccc(NC(=O)c4ccccc4)cc3C(=O)N2C)O1	-12.3	-15.7	x	x	x	x	x	x
C[C@@H]1CN([C@@H](C)CO)C(=O)c2cc(NC(=O)c3ccccc3)ccc2O[C@@H](C)CCCCO[C@@H]1CN(C)S(=O)(=O)c1cccs1	4.6	x	x	x	x	x	x	x
N#C[C@H]1[C@@H](c2ccccc2C2=CCCC2)[C@@H](CO)N1S(=O)(=O)c1ccccc1	x	-7.1	x	x	x	x	x	x
C[C@@H]1CNCCN1c1ccc(N2CCS(=O)(=O)CC2)c(C#N)c1	x	55.3*	x	x	x	x	x	i
N#Cc1ccc2[nH]cc(C3c4cc(F)ccc4C=C(c4ccsc4)N3c3ccc(C#CCCO)cc3)c2c1 (stereo not given)	x	-1.6	x	x	x	x	x	x
Nc1nc(NCc2ccc(Cl)cc2)nc(NCCO)c1[N+](=O)[O-]	-2.2	-20.0	-4.8	0.1	8.9	-5.9	x	x
CC1=C(C(=O)Nc2ccccc2)C(c2ccncc2)C(C#N)=C(SCC(=O)NC(C)C)N1 (stereo not given)	x	x	-7.0	-0.5	0.9	-4.3	x	x
C#CCOCCOCCOCCNc1nc(N2CCN(C(=O)C(CCC(=O)O)n3cc(C(N)CC(C)C)nn3)CC2)nc(N2CCN(C(=O)C(Cc3cc4ccccc4[nH]3)n3cc(C(N)Cc4ccc(O)cc4)nn3)CC2)n1 (stereo not given)	x	x	15.2	8.3	10.2	37.7	x	x
SMILES	RAD54 branch	RAD52 inh	FID counter	beta cell repl	UBC13 polyUb	PREPL inh	DNA binding	RAD52 DNA ctr
O=C(NCc1ccncc1)C1CCN(S(=O)(=O)c2cccc(C(F)(F)F)c2)CC1	3.0	-23.4	-11.5	-0.1	5.3	x	x	x
C[C@H](CO)N1C[C@H](C)[C@H](CN(C)Cc2ccc(C(=O)O)cc2)OCCCC[C@H](C)Oc2ccc(NS(=O)(=O)c3cccs3)cc2C1=O	2.7	-9.6	x	x	x	x	x	x
CCOC(=O)c1cnc2ccc(OC)cc2c1Nc1ccc(N2CCN(C)CC2)cc1	71.8*	88.2*	43.9*	-5.7	17.4	x	3.7%	i
COc1ccc2c3c(n(C)c2c1)[C@@H](CO)N(C)CC31CN(C(=O)c2ccccc2F)C1	x	10.6	x	x	x	x	x	x
NCCCC[C@H]1CNC(=S)N1CCCCC1CCCCC1	19.6	85.6*	6.9	-7.5	33.9	-15.2	x	i
CCN(CC)S(=O)(=O)c1cc(Cl)ccc1OC	x	-9.1	0.6	-1.6	-0.4	16.2	x	x
CN(C)CCNC(=O)c1c(NC(=O)c2ccccc2)sc2c1CCCC2	58.0*	53.0*	16.9	-4.7	18.0	21.6	-6.6%	i
COc1ccc(C)c2sc(N(CCN(C)C)C(=O)c3ccc4ccccc4c3)nc12	51.6*	73.2*	21.1	0.0	18.4	19.6	-16.4%	i
CN(C)CCCNc1nc(-c2ccc(Cl)cc2)nc2ccccc12	70.8*	50.1*	54.2*	-5.1	17.4	-25.5	-18.0%	x
COc1ccc(S(=O)(=O)Nc2ccc3c(c2)C(=O)N([C@H](C)CO)C[C@@H](C)[C@H](CN(C)C(=O)Cc2ccccc2)OCCCC[C@@H](C)O3)cc1	-7.3	-2.3	x	x	x	x	x	x
CN(C)CCNC(=O)c1cccc(-c2cnc3c(NC=O)cc(-c4cccc(F)c4)cn23)c1	u	91.1*	x	x	x	x	-3.5%	i
Cc1cccc(NC(=O)COC(=O)CNC(=O)C2CCCCC2)c1	1.0	x	-6.7	2.2	7.4	3.1	x	x
Cc1cc(Nc2ccc3c(c2)OCCO3)c2cccc(C)c2n1	64.5*	x	5.8	-0.4	15.9	29.9	9.4%	x
